Data from the supplement of paper PMC7156485.

Key:
Conditions in all cases: concentration: 10 µM; 24 h
HCC1569 [1] = experiment: cell number relative to DMSO (% of DMSO); higher = more cells (less growth inhibition / toxicity)
Method in brief: (§1)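 Compounds were applied at 10 µM for 24 h at 37 °C, in triplicate, to HCC1569 and TDF cells. The cells were then fixed and stained for H1.0, and nuclei were counterstained with DAPI. Nuclear H1.0 intensity or cell number is reported relative to the plate control as a percent, taking the median of replicates. Smoothing for positional effects was applied to HCC1569 values only.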

TDF [2] = experiment: as above
Method in brief: as §1

TDF [3] = experiment: H1.0 immunofluorescence intensity relative to DMSO (% of DMSO); higher = stronger H1.0 induction, active = 120 or more
Method in brief: as §1

HCC1569 [4] = experiment: H1.0 immunofluorescence intensity relative to DMSO (% of DMSO); higher = stronger H1.0 induction, active = 140 or more
Method in brief: as §1
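Throughout, for H1.0 immunofluorescence intensity relative to DMSO: TDF is a line of transformed human dermal fibroblasts of mesenchymal origin.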
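Throughout, for cell number relative to DMSO: TDF denotes transformed human dermal fibroblasts of mesenchymal origin.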

With `NC(Cc1cccc(-c2ccccc2CP(=O)(O)O)c1)C(=O)O` (stereo not drawn) [Phenylbenzene-omega-phosphono-alpha-amino acid] the cell number (HCC1569 [1]) was 99.4, the cell number (TDF [2]) was 104 and the H1.0 immunofluorescence intensity (TDF [3]) was 89.5 (inactive). The H1.0 immunofluorescence intensity (HCC1569 [4]) was 105 (inactive).

`C[C@@H]1CCN(C(=O)CC#N)C[C@@H]1N(C)c1ncnc2[nH]ccc12` was tested, and the cell number (HCC1569 [1]) was 103, the cell number (TDF [2]) was 109 and the H1.0 immunofluorescence intensity (TDF [3]) was 79 (inactive). For the same molecule, the H1.0 immunofluorescence intensity (HCC1569 [4]) was 96.3 (inactive).

With `N#CC(=Cc1ccc(O)c(O)c1)C(=O)NCc1ccccc1` the cell number (HCC1569 [1]) was 95.2, the cell number (TDF [2]) was 96 and the H1.0 immunofluorescence intensity (TDF [3]) was 91.1 (inactive). For the same molecule, the H1.0 immunofluorescence intensity (HCC1569 [4]) was 121 (inactive).

In the case of `CCCCCC(O)C=CC1C=CC(=O)C1CC=CCCCC(=O)O` (stereo unspecified) [Prostaglandin A2], the cell number (HCC1569 [1]) was 103, the cell number (TDF [2]) was 110 and the H1.0 immunofluorescence intensity (TDF [3]) was 95.6 (inactive). For the same molecule, the H1.0 immunofluorescence intensity (HCC1569 [4]) was 104 (inactive).

For `Cl.OC(CCN1CCCCC1)(c1ccccc1)C1CCCCC1` (stereo unspecified) [Trihexyphenidyl hydrochloride], the cell number (HCC1569 [1]) was 103, the cell number (TDF [2]) was 104 and the H1.0 immunofluorescence intensity (TDF [3]) was 94 (inactive). For the same molecule, the H1.0 immunofluorescence intensity (HCC1569 [4]) was 75.4 (inactive).

With `Oc1cc(O)c2c(c1)OC(c1ccc(O)c(O)c1)C(O)C2` (single isomer, unassigned; (+)) [(+)-Catechine] the cell number (HCC1569 [1]) was 102, the cell number (TDF [2]) was 105 and the H1.0 immunofluorescence intensity (TDF [3]) was 91.8 (inactive). For the same molecule, the H1.0 immunofluorescence intensity (HCC1569 [4]) was 88.4 (inactive).

For `CCCCCCCCCC(=O)O` [Decanoic acid], the cell number (HCC1569 [1]) was 105, the cell number (TDF [2]) was 95.3 and the H1.0 immunofluorescence intensity (TDF [3]) was 100 (inactive). The H1.0 immunofluorescence intensity (HCC1569 [4]) was 103 (inactive).

For `Cn1c(=O)c(-c2c(Cl)cccc2Cl)cc2cnc(Nc3cccc(C(=O)O)c3)nc21`, the cell number (HCC1569 [1]) was 69.7, the cell number (TDF [2]) was 111 and the H1.0 immunofluorescence intensity (TDF [3]) was 95.7 (inactive). For the same molecule, the H1.0 immunofluorescence intensity (HCC1569 [4]) was 156 (active).

`CC(C)(C)C(=O)OCOC(=O)[C@@H]1N2C(=O)[C@@H](/N=C/N3CCCCCC3)[C@H]2SC1(C)C` was tested, and the cell number (HCC1569 [1]) was 84.7, the cell number (TDF [2]) was 93.4 and the H1.0 immunofluorescence intensity (TDF [3]) was 89 (inactive). For the same molecule, the H1.0 immunofluorescence intensity (HCC1569 [4]) was 115 (inactive).
